Experimental data: PubChem BioAssay (EPA / NIEHS)
Activity calls are given as the source filed them. The calls were made as follows: active = hit-call score of the fitted dose curve at least 0.9, where 1 is the maximum; inactive = score below 0.9.

Legend:
[1] = read-out: Cyclin D1 (CCND1), CCND1 (gene 595); assay: LTEA_HepaRG_CCND1: Life Technologies and Expression Analysis (LTEA) Assay for Cyclin D1 (CCND1) using HepaRG (AID 2283451); conditions: mRNA level, 48 h; actives raise or lower the signal;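 as to AC50: differentiated human HepaRG liver cells in serum-free induction medium; TaqMan qRT-PCR transcript level normalised to ACTB GAPDH and POLR2A housekeeping genes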
Method in brief: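 HepaRG plated 48 h, medium switched to serum-free induction medium, chemicals added in duplicate (top 100 uM, half-log steps, 0.5% DMSO) for 48 h, cells lysed, RNA measured by TaqMan qRT-PCR.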

[2] = read-out: catalase (CAT), CAT (gene 847); assay: LTEA_HepaRG_CAT: Life Technologies and Expression Analysis (LTEA) Assay for catalase (CAT) using HepaRG (AID 2283452); conditions: mRNA level, 48 h; actives raise or lower the signal
Method in brief: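 Differentiated HepaRG cells in serum-free induction medium were dosed 48 h in duplicate, eight half-log concentrations from 100 uM in 0.5% DMSO. Transcript measured by TaqMan qRT-PCR, normalised to ACTB/GAPDH/POLR2A, fitted bidirectionally against DMSO.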

[3] = read-out: flavin-containing dimethylaniline monooxygenases 3 (FMO3), FMO3 (gene 2328); assay: LTEA_HepaRG_FMO3: Life Technologies and Expression Analysis (LTEA) Assay for flavin-containing dimethylaniline monooxygenases 3 (FMO3) using HepaRG (AID 2283453); conditions: mRNA level, 48 h; actives raise or lower the signal;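 as to AC50: differentiated human HepaRG liver cells in serum-free induction medium; FMO3 transcript by TaqMan qRT-PCR normalized to ACTB GAPDH and POLR2A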
Method in brief: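 FMO3 transcript quantified by TaqMan qRT-PCR against three housekeeping genes after 48 h chemical exposure of HepaRG cells. Eight-point half-log series, top 100 uM, 0.5% DMSO vehicle; phenobarbital 1mM induction control; up- or down-regulation fitted.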

[4] = read-out: Cytochrome P450 (CYP1A1), CYP1A1 (gene 1543); assay: LTEA_HepaRG_CYP1A1: Life Technologies and Expression Analysis (LTEA) Assay for Cytochrome P450 (CYP1A1) using HepaRG (AID 2283454); conditions: mRNA level, 48 h; actives raise or lower the signal
Method in brief: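 HepaRG, 48 h post-plating switched to serum-free induction medium; 8-pt conc-response (top 100 uM, half-log, 0.5% DMSO), duplicates, 48 h. Lysis in RLT, TaqMan qRT-PCR for CYP1A1; gain or loss vs DMSO.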

[5] = read-out: CFLAR gene, CFLAR (gene 8837); assay: LTEA_HepaRG_CFLAR: Life Technologies and Expression Analysis (LTEA) Assay for CFLAR gene using HepaRG (AID 2283455); conditions: mRNA level, 48 h; actives raise or lower the signal
Method in brief: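 Gain- or loss-of-signal changes in CFLAR transcript were fitted bidirectionally relative to 0.5% DMSO. Cells (HepaRG, duplicate wells) were dosed for 48 h across eight half-log concentrations topping at 100 uM; quantitation by TaqMan qRT-PCR.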

[6] = read-out: Forkhead box O1 (FOXO1), FOXO1 (gene 2308); assay: LTEA_HepaRG_FOXO1: Life Technologies and Expression Analysis (LTEA) Assay for Forkhead box O1 (FOXO1) using HepaRG (AID 2283456); conditions: mRNA level, 48 h; actives raise or lower the signal
Method in brief: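 Using one lot of HepaRG hepatic cells kept in 0.5% DMSO, the team applied test chemicals in duplicate, half-log dilutions from 100 uM, for 48 h. Expression, normalised to ACTB/GAPDH/POLR2A, was compared with vehicle in either direction.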

[7] = read-out: growth arrest and DNA damage 45 (GADD45A), GADD45A (gene 1647); assay: LTEA_HepaRG_GADD45A: Life Technologies and Expression Analysis (LTEA) Assay for growth arrest and DNA damage 45 (GADD45A) using HepaRG (AID 2283458); conditions: mRNA level, 48 h; actives raise or lower the signal
Method in brief: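 GADD45A expression was measured by TaqMan qRT-PCR against three housekeeping genes (ACTB, GAPDH, POLR2A) after 48 h treatment of HepaRG cells. Eight-point half-log series up to 100 uM in 0.5% DMSO, run in duplicate.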

[8] = read-out: Forkhead box O3 (FOXO3), FOXO3 (gene 2309); assay: LTEA_HepaRG_FOXO3: Life Technologies and Expression Analysis (LTEA) Assay for Forkhead box O3 (FOXO3) using HepaRG (AID 2283459); conditions: mRNA level, 48 h; actives raise or lower the signal
Method in brief: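 Gene-expression endpoint: FOXO3 transcript level by qRT-PCR in HepaRG cultures treated 48 h with chemicals up to 100 uM (half-log, 0.5% DMSO vehicle).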

[9] = read-out: ABC Transporter (ABCB1), ABCB1 (gene 5243); assay: LTEA_HepaRG_ABCB1: Life Technologies and Expression Analysis (LTEA) Assay for ABC Transporter (ABCB1) using HepaRG (AID 2283460); conditions: mRNA level, 48 h; actives raise or lower the signal
Method in brief: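 Human liver HepaRG line treated 48 h with up to 100 uM compound (eight half-log points, 0.5% DMSO); ABCB1 mRNA change fitted bidirectionally against DMSO controls.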

[10] = read-out: growth arrest and DNA damage 45 (GADD45B), GADD45B (gene 4616); assay: LTEA_HepaRG_GADD45B: Life Technologies and Expression Analysis (LTEA) Assay for growth arrest and DNA damage 45 (GADD45B) using HepaRG (AID 2283461); conditions: mRNA level, 48 h; actives raise or lower the signal
Method in brief: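 HepaRG, ~100,000 cells/well, 48 h plating; serum-free induction medium; cpd 100 uM top, half-log x8, 0.5% DMSO, duplicate, 48 h; lysis in RLT, RNA isolation, qRT-PCR; norm ACTB/GAPDH/POLR2A; bidirectional fit vs DMSO.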

[11] = read-out: ABC Transporter (ABCC3), ABCC3 (gene 8714); assay: LTEA_HepaRG_ABCC3: Life Technologies and Expression Analysis (LTEA) Assay for ABC Transporter (ABCC3) using HepaRG (AID 2283462); conditions: mRNA level, 48 h; actives raise or lower the signal
Method in brief: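 Human HepaRG, 48 h dosing, 8-pt half-log series from 100 uM, 0.5% DMSO vehicle, duplicates. ABCC3 mRNA by TaqMan qRT-PCR, housekeeping-normalized; bidirectional curve fit vs DMSO.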

[12] = read-out: ABC Transporter (ABCB11), ABCB11 (gene 8647); assay: LTEA_HepaRG_ABCB11: Life Technologies and Expression Analysis (LTEA) Assay for ABC Transporter (ABCB11) using HepaRG (AID 2283463); conditions: mRNA level, 48 h; actives raise or lower the signal
Method in brief: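 Using HepaRG cultures held in 0.5% DMSO, chemicals were tested at half-log dilutions from 100 uM for 48 h. Induction or suppression of ABCB11 mRNA, normalized to ACTB, GAPDH and POLR2A, was fitted bidirectionally against vehicle.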

[13] = read-out: ABC Transporter (ABCC2), ABCC2 (gene 1244); assay: LTEA_HepaRG_ABCC2: Life Technologies and Expression Analysis (LTEA) Assay for ABC Transporter (ABCC2) using HepaRG (AID 2283464); conditions: mRNA level, 48 h; actives raise or lower the signal
Method in brief: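 HepaRG, 48 h post-plating; serum-free induction medium; cpd 8-pt, 100 uM top, half-log, 0.5% DMSO, duplicate, 48 h. Readout: ABCC2 mRNA by qRT-PCR, norm. ACTB/GAPDH/POLR2A. Bidirectional fit vs DMSO baseline.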

[14] = read-out: Broad substrate specificity ATP-binding cassette transporter ABCG2 (Homo sapiens) (UniProt Q9UNQ0); assay: LTEA_HepaRG_ABCG2: Life Technologies and Expression Analysis (LTEA) Assay for ABC Transporter (ABCG2) using HepaRG (AID 2283465); conditions: mRNA level, 48 h; actives raise or lower the signal
Method in brief: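 Gene expression of ABCG2 in HepaRG liver cells is quantified by qRT-PCR following 48 h exposure across an eight-point series topping at 100 uM. Values come from bidirectional fitting relative to DMSO vehicle.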

[15] = read-out: ATP-citrate lyase (ACLY), ACLY (gene 47); assay: LTEA_HepaRG_ACLY: Life Technologies and Expression Analysis (LTEA) Assay for ATP-citrate lyase (ACLY) using HepaRG (AID 2283466); conditions: mRNA level, 48 h; actives raise or lower the signal
Method in brief: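 ACLY expression changes in human HepaRG liver cells are quantified by qRT-PCR after 48 h exposure to test chemicals (maximum 100 uM, half-log steps). Values are fitted in both directions relative to 0.5% DMSO vehicle.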

[16] = read-out: Peroxisomal acyl-coenzyme A oxidase 1 (ACOX1) gene, ACOX1 (gene 51); assay: LTEA_HepaRG_ACOX1: Life Technologies and Expression Analysis (LTEA) Assay for Peroxisomal acyl-coenzyme A oxidase 1 (ACOX1) gene using HepaRG (AID 2283467); conditions: mRNA level, 48 h; actives raise or lower the signal
Method in brief: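 Human HepaRG hepatic cultures, 48 h treatment with test chemicals up to 100 uM. ACOX1 expression read by qRT-PCR relative to 0.5% DMSO vehicle.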

[17] = read-out: Alkaline Phosphatase, Placental (ALPP) gene, ALPP (gene 250); assay: LTEA_HepaRG_ALPP: Life Technologies and Expression Analysis (LTEA) Assay for Alkaline Phosphatase, Placental (ALPP) gene using HepaRG (AID 2283468); conditions: mRNA level, 48 h; actives raise or lower the signal;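 as to AC50: differentiated human HepaRG liver cells in serum-free induction medium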
Method in brief: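 HepaRG, 48 h plating then 48 h dosing, serum-free induction medium, 0.5% DMSO. 8 conc, half-log, max 100 uM, duplicates. Endpoint: ALPP transcript by qRT-PCR, housekeeping-normalized; gain or loss fitted vs DMSO.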

[18] = read-out: Bcl-2 (BAD) gene, BAD (gene 572); assay: LTEA_HepaRG_BAD: Life Technologies and Expression Analysis (LTEA) Assay for Bcl-2 (BAD) gene using HepaRG (AID 2283469); conditions: mRNA level, 48 h; actives raise or lower the signal
Method in brief: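 Activity values reflect up- or down-regulation of BAD mRNA in human HepaRG hepatic cells treated 48 h in serum-free medium, with eight-point half-log dosing capped at 100 uM and 0.5% DMSO vehicle.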

[19] = read-out: Bcl-2 (BAX) gene, BAX (gene 581); assay: LTEA_HepaRG_BAX: Life Technologies and Expression Analysis (LTEA) Assay for Bcl-2 (BAX) gene using HepaRG (AID 2283470); conditions: mRNA level, 48 h; actives raise or lower the signal
Method in brief: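 Gene expression measured by Fluidigm qRT-PCR with three housekeeping genes for normalisation. HepaRG cells, plated 48 h beforehand, treated 48 h at up to 100 uM (8-point, half-log) in 0.5% DMSO. Bidirectional fitting versus DMSO.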

[20] = CEETOX_H295R_TESTO: CeeTox H295R High-throughput Steroidogenesis Assay for Testosterone (TESTO) (AID 2283457); conditions: actives raise or lower the signal
Method in brief: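 H295R, passage ≤10, 48 h dosing; media extracted with MTBE → HPLC-MS/MS for testosterone; 7-pt standard curve sets LLOQ/ULOQ; bidirectional fit vs DMSO; MTT viability same wells.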

Measured: AC50

Broad substrate specificity ATP-binding cassette transporter ABCG2 (Homo sapiens), sequence (Q9UNQ0 whole entry, looked up): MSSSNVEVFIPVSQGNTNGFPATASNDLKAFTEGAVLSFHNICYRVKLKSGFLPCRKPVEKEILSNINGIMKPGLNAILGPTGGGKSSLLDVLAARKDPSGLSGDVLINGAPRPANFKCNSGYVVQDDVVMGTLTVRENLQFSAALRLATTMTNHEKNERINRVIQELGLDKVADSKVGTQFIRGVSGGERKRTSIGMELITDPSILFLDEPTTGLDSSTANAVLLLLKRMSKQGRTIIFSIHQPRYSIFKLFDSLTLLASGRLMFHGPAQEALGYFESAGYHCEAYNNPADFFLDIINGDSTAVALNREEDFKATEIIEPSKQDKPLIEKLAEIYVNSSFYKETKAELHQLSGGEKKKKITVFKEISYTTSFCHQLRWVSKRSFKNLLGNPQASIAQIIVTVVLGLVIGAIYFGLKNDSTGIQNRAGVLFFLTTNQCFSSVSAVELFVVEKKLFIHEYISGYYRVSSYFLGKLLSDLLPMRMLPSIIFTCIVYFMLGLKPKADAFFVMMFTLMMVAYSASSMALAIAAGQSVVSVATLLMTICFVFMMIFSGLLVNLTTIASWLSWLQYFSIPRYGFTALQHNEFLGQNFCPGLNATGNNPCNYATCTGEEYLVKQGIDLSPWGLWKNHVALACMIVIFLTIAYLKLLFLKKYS

CN1C(=O)CC[C@H]1c1cccnc1
inactive: [1] | [2] | [3] | [5] | [6] | [7] | [8] | [9] | [10] | [11] | [12] | [13] | [14] | [15] | [16] | [17] | [18] | [19]
active: [4] 76.9 µM

CC[C@@H]1C[C@H](N(Cc2cc(C(F)(F)F)cc(C(F)(F)F)c2)C(C)=O)c2cc(C(F)(F)F)ccc2N1C(=O)OC(C)C
active: [4] 16.7 µM | [9] 0.429 µM | [13] 0.737 µM
inactive: [1] | [2] | [3] | [5] | [6] | [7] | [8] | [10] | [11] | [12] | [14] | [15] | [16] | [17] | [18] | [19]

O=C(O)Cn1c(=O)n(Cc2ccc(Br)cc2F)c(=O)c2ccc(Cl)cc21
active: [4] 87.8 µM | [9] 9.92 µM
inactive: [1] | [2] | [3] | [5] | [6] | [20] | [7] | [8] | [10] | [11] | [12] | [13] | [14] | [15] | [16] | [17] | [18] | [19]

CCCCCCCCCCCC[N+](C)(C)C
active: [1] 82.7 µM | [2] 75.4 µM | [3] 79.3 µM | [4] 67.8 µM | [7] 74.9 µM | [10] 84.1 µM | [12] 73.9 µM | [13] 50 µM | [14] 67.5 µM | [15] 83.3 µM | [16] 77.8 µM | [17] 66.1 µM | [19] 84.6 µM
inactive: [5] | [6] | [8] | [9] | [11] | [18]

O=CCCCC=O
inactive: [1] | [2] | [3] | [4] | [5] | [6] | [7] | [8] | [9] | [10] | [11] | [12] | [13] | [14] | [15] | [16] | [17] | [18] | [19]

CCCCCCCCN(C)CCCCCCCC
inactive: [1] | [2] | [3] | [4] | [5] | [6] | [20] | [7] | [8] | [9] | [10] | [11] | [12] | [13] | [14] | [15] | [16] | [17] | [18] | [19]
